According to PubChem BioAssay (Tox21):
Several values for one entry are separate records, joined by “and”; a condition that tells them apart may be missing. Equal values may be shown once. Inconclusive results are not listed. Where a call stands in place of a potency, no number is given. Some compounds were tested as several samples or in several runs, with calls that do not always agree. Activity calls are given as the source filed them. Unless noted, calls follow the shape of the dose curve; as a rule, active = well fitted curve in the direction sought with a large enough effect in the repeat runs; inconclusive = weak or mixed curves; inactive = no such curve, though single readings can be large; an effect the other way counts as inactive or inconclusive.

Key:
[1] = qHTS assay to identify small molecule antagonists of the sonic hedgehog signaling (Shh) pathway (AID 1259369; calls by dose curve; also: nearly all actives have a fitted effect of over 45% in size; also: potency is read from the fitted curve at half-maximal effect)
How it was run: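 Luminescence readout: firefly Luc under Gli1 response element in 3T3Gli1-Luc cells (NIH/3T3 clone). Antagonist mode, stimulation by conditioned medium; compound exposure 24hr at 37 C, 5% CO2.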

[2] = molecular target: Estrogen receptor beta (Homo sapiens) (UniProt Q92731); test: qHTS assay to identify small molecule agonists of the estrogen receptor beta (ER-beta) signaling pathway (AID 1259377; active = well fitted activation curve with a large enough effect in the signal ratio in the repeat runs, not every such curve was filed as active; the % refers to the signal ratio)
How it was run: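 Reporter cells (HEK293T, ER-beta-UAS-bla) receive compounds or DMSO after a 6 hr pre-incubation. They then incubate 16 hr at 37C/5% CO2, and fluorescence from LiveBLAzer B/G substrate is measured after 2 hours at room temperature.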

[3] = molecular target: Estrogen receptor beta (Homo sapiens) (UniProt Q92731); test: qHTS assay to identify small molecule antagonists of the estrogen receptor beta (ER-beta) signaling pathway (AID 1259378; active = well fitted inhibition curve with a large enough effect in the signal ratio in the repeat runs, not every such curve was filed as active; the % refers to the signal ratio)
How it was run: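 ER-beta-UAS-bla HEK293T (GripTite) cells in 2% charcoal-stripped FBS medium were preincubated 6 hr at 37C, dosed with compound, then stimulated with 1 nM E2 (final) for 16 hr; beta-lactamase reporter read by B/G FRET fluorescence after 2 hr substrate loading.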

[4] = qHTS assay to identify small molecule agonists of the androgen receptor (AR) signaling pathway in the presence of an antagonist - cell viability counter screen (AID 1259379); also: nearly all actives have a fitted effect of over 25% in size; also: potency is read from the fitted curve at half-maximal effect
How it was run: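 Viability counter screen: CellTiter-Fluor fluorescence, measured in the same wells as the luciferase read-out. MDA-kb2 cells, 3,000/well, with nilutamide at 3.0uM final and compounds at 15 concentrations, 16 hr at 37C, 0% CO2.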

[5] = qHTS assay to identify small molecule agonists of the estrogen receptor beta (ER-beta) signaling pathway - cell viability counter screen (AID 1259380); also: nearly all actives have a fitted effect of over 30% in size; also: potency is read from the fitted curve at half-maximal effect
How it was run: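 Luminescence read-out (CellTiter-Glo, 30 min, room temp) taken in the same wells as the beta-lactamase reporter assay; ER-beta-UAS-bla HEK293T cells exposed to DMSO-dissolved compounds for 16 hr at 37C in 2% charcoal-stripped FBS medium.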

[6] = qHTS assay to identify small molecule antagonists of the estrogen receptor beta (ER-beta) signaling pathway - cell viability counter screen (AID 1259382); also: nearly all actives have a fitted effect of over 55% in size; also: potency is read from the fitted curve at half-maximal effect
How it was run: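 Luminescent ATP read-out (CellTiter-Glo, 30 min, RT) taken in the same wells as the bla reporter assay. HEK293T ER-beta-UAS-bla cells in 2% charcoal-stripped FBS were exposed to compounds with 1nM E2 for 16 hr at 37C.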

[7] = molecular target: Estrogen receptor (Homo sapiens) (UniProt P03372); test: qHTS assay to identify small molecule agonists of the estrogen receptor alpha (ER-alpha) signaling pathway in the presence of an antagonist (AID 1259383; calls by dose curve; also: nearly all actives have a fitted effect of over 15% in size; also: potency is read from the fitted curve at half-maximal effect; as to activation: top concentration of the series differs between compounds)
How it was run: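 Luciferase luminescence (ONE-Glo, 30min at room temperature) measured in VM7Luc4E2 cells after 22hr compound exposure at 15 concentrations, with 10.0nM ICI-182,780 final present; cells express endogenous ER-alpha and carry four EREs upstream of luciferase.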

[8] = molecular target: Thyrotropin receptor (Homo sapiens) (UniProt P16473); test: qHTS assay to identify small molecule antagonists of the thyroid stimulating hormone receptor (TSHR) signaling pathway (AID 1259385; calls by dose curve; also: nearly all actives have a fitted effect of over 20% in size)
How it was run: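 TSHR-HEK293 cells were plated and held 18 h at 37C/5% CO2, then given compound plus Ro20-1724 and stimulated with TSH at 1.5 ng/mL final. After 30 min at room temperature, cAMP was detected with cAMP-d2/anti-cAMP-cryptate (1 h) by fluorescence.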

[9] = qHTS assay to identify small molecule agonists or antagonists of the thyroid stimulating hormone receptor (TSHR) signaling pathway - wild type cell line counter screen (AID 1259384; calls by dose curve)
How it was run: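 Wild-type HEK293 cells were plated 18 h at 37 C/5% CO2, pin-dosed with compound plus Ro20-1724 medium, held 30 min at room temperature, then given cAMP-d2 and anti-cAMP-cryptate; fluorescence was read after 1 h. Fifteen concentrations, triplicate.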

[10] = molecular target: Androgen receptor (Homo sapiens) (UniProt P10275); test: qHTS assay to identify small molecule agonists of the androgen receptor (AR) signaling pathway in the presence of an antagonist (AID 1259381; calls by dose curve; also: nearly all actives have a fitted effect of over 15% in size)
How it was run: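 Luciferase read-out (ONE-Glo, 30min room temperature) in MDA-kb2 MMTV-reporter cells; agonist mode run in presence of AR antagonist nilutamide, 3.0uM final. Compounds tested as 15-point series, 16hr exposure at 37C, 0% CO2.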

Chain of Estrogen receptor beta (Homo sapiens) (Q92731 whole entry, looked up): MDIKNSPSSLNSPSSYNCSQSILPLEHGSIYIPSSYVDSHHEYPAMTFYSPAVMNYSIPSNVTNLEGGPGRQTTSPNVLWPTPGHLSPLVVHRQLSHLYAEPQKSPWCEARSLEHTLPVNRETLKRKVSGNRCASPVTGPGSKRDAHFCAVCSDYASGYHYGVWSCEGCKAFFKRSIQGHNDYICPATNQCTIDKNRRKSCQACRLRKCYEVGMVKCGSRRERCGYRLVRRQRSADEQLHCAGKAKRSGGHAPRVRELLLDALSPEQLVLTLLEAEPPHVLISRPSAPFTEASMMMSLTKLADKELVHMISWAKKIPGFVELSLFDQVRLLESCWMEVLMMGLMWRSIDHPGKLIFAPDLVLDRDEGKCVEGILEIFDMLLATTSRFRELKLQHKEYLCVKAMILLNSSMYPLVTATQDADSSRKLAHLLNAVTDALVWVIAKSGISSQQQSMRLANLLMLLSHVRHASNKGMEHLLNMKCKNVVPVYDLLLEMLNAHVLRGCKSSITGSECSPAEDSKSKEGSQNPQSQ
Chain of Estrogen receptor (Homo sapiens) (P03372 whole entry, looked up): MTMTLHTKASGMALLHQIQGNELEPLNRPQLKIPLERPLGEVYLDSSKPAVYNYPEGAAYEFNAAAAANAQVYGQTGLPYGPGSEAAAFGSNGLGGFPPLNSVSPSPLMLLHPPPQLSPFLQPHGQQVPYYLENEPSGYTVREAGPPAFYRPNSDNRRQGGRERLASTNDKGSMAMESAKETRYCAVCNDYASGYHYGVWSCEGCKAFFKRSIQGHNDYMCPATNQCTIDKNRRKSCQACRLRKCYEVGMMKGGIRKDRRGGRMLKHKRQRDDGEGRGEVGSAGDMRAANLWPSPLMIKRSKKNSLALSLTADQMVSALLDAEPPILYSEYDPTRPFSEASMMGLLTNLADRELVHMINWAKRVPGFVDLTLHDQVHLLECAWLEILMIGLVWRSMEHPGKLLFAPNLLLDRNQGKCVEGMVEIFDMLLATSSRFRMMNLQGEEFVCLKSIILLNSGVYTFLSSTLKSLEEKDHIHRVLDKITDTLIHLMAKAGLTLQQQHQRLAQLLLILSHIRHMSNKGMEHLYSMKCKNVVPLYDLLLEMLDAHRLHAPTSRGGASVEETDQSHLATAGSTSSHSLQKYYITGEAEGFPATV
Chain of Thyrotropin receptor (Homo sapiens) (P16473 whole entry, looked up): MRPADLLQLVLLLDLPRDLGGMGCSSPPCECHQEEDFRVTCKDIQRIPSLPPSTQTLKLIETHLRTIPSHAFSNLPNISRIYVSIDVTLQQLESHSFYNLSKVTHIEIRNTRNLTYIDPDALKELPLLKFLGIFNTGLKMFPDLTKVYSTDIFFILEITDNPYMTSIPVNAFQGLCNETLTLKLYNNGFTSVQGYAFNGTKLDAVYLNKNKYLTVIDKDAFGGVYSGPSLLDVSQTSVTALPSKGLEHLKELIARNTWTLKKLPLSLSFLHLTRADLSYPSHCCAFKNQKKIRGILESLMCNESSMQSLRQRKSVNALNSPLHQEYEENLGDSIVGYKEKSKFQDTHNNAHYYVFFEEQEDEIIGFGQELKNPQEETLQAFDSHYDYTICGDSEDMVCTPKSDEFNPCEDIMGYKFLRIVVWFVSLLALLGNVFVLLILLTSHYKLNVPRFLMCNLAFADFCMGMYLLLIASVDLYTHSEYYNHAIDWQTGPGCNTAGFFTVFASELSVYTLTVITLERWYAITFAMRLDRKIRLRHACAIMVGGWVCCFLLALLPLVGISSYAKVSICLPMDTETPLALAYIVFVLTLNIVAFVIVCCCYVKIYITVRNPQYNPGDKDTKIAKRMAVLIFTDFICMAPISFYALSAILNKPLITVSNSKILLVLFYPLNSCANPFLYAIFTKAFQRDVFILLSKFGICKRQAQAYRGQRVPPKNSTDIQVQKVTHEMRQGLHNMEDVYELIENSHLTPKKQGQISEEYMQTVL
Chain of Androgen receptor (Homo sapiens) (P10275 whole entry, looked up): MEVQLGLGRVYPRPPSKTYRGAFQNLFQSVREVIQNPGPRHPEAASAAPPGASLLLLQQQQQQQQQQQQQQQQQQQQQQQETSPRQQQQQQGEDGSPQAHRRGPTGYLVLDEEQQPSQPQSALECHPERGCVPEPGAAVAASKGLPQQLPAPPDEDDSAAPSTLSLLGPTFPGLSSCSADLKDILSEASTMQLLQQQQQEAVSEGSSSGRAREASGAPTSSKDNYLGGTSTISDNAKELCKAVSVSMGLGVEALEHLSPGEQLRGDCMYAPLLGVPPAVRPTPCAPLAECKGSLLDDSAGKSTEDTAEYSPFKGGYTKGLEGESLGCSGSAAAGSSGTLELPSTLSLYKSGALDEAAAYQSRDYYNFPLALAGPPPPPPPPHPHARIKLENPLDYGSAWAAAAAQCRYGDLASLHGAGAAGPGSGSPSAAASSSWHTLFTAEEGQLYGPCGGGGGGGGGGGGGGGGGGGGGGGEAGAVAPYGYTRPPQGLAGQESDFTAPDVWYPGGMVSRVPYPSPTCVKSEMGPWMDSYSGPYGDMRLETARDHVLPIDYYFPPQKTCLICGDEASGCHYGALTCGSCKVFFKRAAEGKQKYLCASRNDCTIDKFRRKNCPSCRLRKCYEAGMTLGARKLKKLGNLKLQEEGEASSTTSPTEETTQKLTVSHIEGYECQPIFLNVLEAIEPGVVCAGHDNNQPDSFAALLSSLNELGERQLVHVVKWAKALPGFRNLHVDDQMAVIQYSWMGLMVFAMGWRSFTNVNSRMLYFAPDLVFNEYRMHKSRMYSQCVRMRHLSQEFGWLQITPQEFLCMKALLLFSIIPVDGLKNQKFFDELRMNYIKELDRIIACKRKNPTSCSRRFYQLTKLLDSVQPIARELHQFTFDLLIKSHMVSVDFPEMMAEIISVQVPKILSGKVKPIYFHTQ

SMILES	Potency [1]	Potency [2]	Potency [3]	Potency [4]	Potency [5]	Potency [6]	Potency [7]	Potency [8]	Potency [9]	Potency [10]
COC(=O)CC(=O)OC	inactive	inactive	inactive	inactive	inactive	inactive	inactive	inactive		
Clc1ccc(Sc2cc(Cl)c(Cl)cc2Cl)cc1	inactive	inactive	inactive	inactive	inactive	inactive		inactive	inactive	
CCC(=O)O[C@H]1[C@H](O[C@@H]2[C@@H](C)[C@H](O[C@H]3C[C@@](C)(OC)[C@@H](O)[C@H](C)O3)[C@@H](C)C(=O)O[C@H](CC)[C@@](C)(O)[C@H](O)[C@@H](C)C(=O)[C@H](C)C[C@@]2(C)O)O[C@H](C)C[C@@H]1N(C)C	16.1 µM (active) and inactive	inactive	inactive	inactive	36.1 µM (active) and inactive	32.2 µM (active) and inactive				
c1ccc2c(c1)ccc1ncccc12	inactive	inactive	inactive	inactive	inactive	inactive	inactive	inactive		inactive
CCc1cccc2c3c([nH]c12)C(CC)(CC(=O)O)OCC3 (stereo not given)	inactive	inactive	inactive	inactive	inactive	inactive	inactive	inactive		inactive
COc1ccc(C(=O)c2ccccc2O)c(O)c1	17.2 µM (active) and inactive	inactive	inactive	inactive	inactive	inactive		inactive		
O=C(O)COCCN1CCN(C(c2ccccc2)c2ccc(Cl)cc2)CC1 (stereo not given)	inactive	inactive	inactive	inactive	inactive	inactive	inactive	inactive	inactive	
O=C(CCCN1CCC(O)(c2ccc(Cl)cc2)CC1)c1ccc(F)cc1	inactive	inactive	inactive	68.6 µM (active) and inactive	21.7 µM (active) and 23.7 µM (active)			inactive		
C1COCCN1	inactive	inactive	inactive	inactive	inactive	inactive	inactive	inactive	inactive	
O=S1(=O)CCCO1	inactive	inactive	inactive	inactive	inactive	inactive	inactive	inactive		
COC(=O)C(C)Oc1ccc(Oc2ncc(C(F)(F)F)cc2Cl)cc1 (stereo not given)	inactive and 30.6 µM (active)	inactive	inactive	inactive	inactive	inactive	inactive	inactive	inactive	
COc1ccc2nc(N)sc2c1	inactive	inactive	inactive		inactive	inactive	inactive			inactive
C=CCCCCCCCCCC	inactive	inactive	inactive	inactive	inactive	inactive				
Nc1cc([N+](=O)[O-])ccc1C(=O)O	inactive	inactive	inactive	inactive	inactive	inactive	inactive	inactive	inactive	
CC/C=C\C/C=C\C/C=C\CCCCCCCC(=O)O	inactive and 43.3 µM (active)	inactive	inactive	inactive	24.1 µM (active) and inactive	inactive	inactive	inactive		
NCCOCCO	inactive	inactive	inactive	inactive	inactive	inactive	inactive			
[O-]/[N+](=N\O)c1ccccc1	inactive	inactive	inactive		inactive	inactive	inactive	inactive	inactive	
NC[C@H](O)c1ccc(O)c(O)c1	inactive			inactive	inactive	inactive				
CCC(Cc1c(I)cc(I)c(N)c1I)C(=O)O (stereo not given)	inactive			inactive	33.3 µM (active)	inactive	inactive	inactive	inactive	
CC[C@]12CCCN3CCc4c(n(c5ccccc45)[C@@](O)(C(=O)OC)C1)[C@@H]32	inactive			inactive	inactive	inactive				inactive
C[C@]12C=CC(=O)C=C1CC[C@H]1[C@@H]3C[C@@H](O)[C@](O)(C(=O)CO)[C@@]3(C)C[C@H](O)[C@@]12F	inactive			inactive	inactive	inactive	inactive	inactive	inactive	
[Na+]	inactive			inactive	inactive	inactive	inactive			
C=C[Si](OCCOC)(OCCOC)OCCOC	inactive			inactive	inactive	inactive	inactive	inactive		
Nc1ccc(O)c(N)c1	inactive	inactive	inactive		inactive	inactive	inactive			
COc1ccc(-c2coc3cc(O)cc(O)c3c2=O)cc1	17.4 µM (active) and inactive			inactive	38.6 µM (active)	inactive	21.9 µM (active) and 9.69 µM (active)	inactive	inactive	
C=CCNCC=C	inactive			inactive	inactive	inactive	inactive			
